Measurements taken from paper PMC9838217, “Structure of SALL4 zinc finger domain reveals link between AT-rich DNA binding and Okihiro syndrome”.

target: T1, SALL4 ZFC4 WT (HT-SELEX) (Mus musculus, UniProt Q8BX22 870-940); assay: HT-SELEX; high values mean tight binding; details: protein: recombinant; vector His6-GST; dsDNA, one strand shown
T1 sequence: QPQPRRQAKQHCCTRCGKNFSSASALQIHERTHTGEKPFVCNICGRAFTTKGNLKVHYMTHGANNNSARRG
In short: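 Residues 870–940 of mouse SALL4, forming zinc finger cluster 4, were expressed recombinantly, purified, and 1 µg was incubated with library DNA (1.5 µg first cycle, 200 ng later) in 100 µl of 10 mM Tris–HCl pH 7.5, 50 mM NaCl, poly(dI-dC) and DTT for 10 min at room temperature. Washed Ni2+ bead-captured complexes were PCR-amplified and reselected for up to 6 cycles in triplicate, and the products were sequenced on MiSeq and scanned for 6-mers. Binding signal is the fold change in each canonical k-mer's read fraction compared with the initial random library.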

Row | Sequence | binding signal [fold-change vs cycle 0]
1 | AATGAG | 1.36 ± 0.0386
2 | GATTAC | 1.43 ± 0.106
3 | CATGGG | 0.477 ± 0.0485
4 | AGTGTA | 1.32 ± 0.061
5 | TCTGAA | 1.3 ± 0.0929
6 | AGACCG | 0.32 ± 0.0198
7 | ATTCAC | 1.32 ± 0.0734
8 | CCAAGG | 0.457 ± 0.0202
9 | ACACAC | 0.701 ± 0.0589
10 | AACAGC | 0.555 ± 0.024
11 | ACCACA | 0.701 ± 0.0312
12 | CATTTC | 1.25 ± 0.0444
13 | GTCTAA | 1.16 ± 0.029
14 | CTAATC | 1.38 ± 0.0603
15 | TACTGA | 1.38 ± 0.119
16 | ATTTTG | 1.66 ± 0.083
17 | ATAGCC | 0.53 ± 0.0341
18 | GGTAGA | 0.746 ± 0.0282
19 | ACCTTG | 0.8287 ± 0.00258
20 | AGTGGG | 0.455 ± 0.0261

Row | Sequence | binding signal [fold-change vs cycle 0]
21 | ATCAAA | 1.96 ± 0.105
22 | AGAACT | 1.36 ± 0.0489
23 | ATTAAG | 2.1 ± 0.107
24 | ACCCCA | 0.468 ± 0.0336
25 | AACCCA | 0.813 ± 0.0466
26 | AATATC | 2.49 ± 0.203
27 | ACTAGC | 0.648 ± 0.0227
28 | CGTTGA | 0.664 ± 0.053
29 | ACGTAA | 1.19 ± 0.0733
30 | AAGCTT | 1.18 ± 0.0611
31 | AATTCA | 2.33 ± 0.187
32 | CGAACA | 0.588 ± 0.0204
33 | ATACTC | 1.45 ± 0.0421
34 | TGATAA | 2.35 ± 0.175
35 | TAGCAA | 1.14 ± 0.0337
36 | TGGCAA | 0.479 ± 0.0154
37 | ATCGGG | 0.397 ± 0.0233
38 | AATTAA | 3.49 ± 0.279
39 | CCTTGA | 0.879 ± 0.0172
40 | AGTTGC | 0.578 ± 0.0388
